Tests used:
[1] = test system: Human papillomavirus type 1a protein E7 (residues 44-93); test: small molecules binding HPV E7 44-93 – biochemical, small-molecule microarray, residues 44-93, 635 nm fluorescence, primary screen (AID 1108); conditions: fluorescence 635 nm, higher = more signal;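 also: E7 fragment applied at 1 µg/mL in TBST for 1 h at 4 C; score combines spot fluorescence with its signal to noise ratio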
[2] = hepatitis C replication reporter changes, two-sided – Huh7 cells, luciferase reporter, HCV replication inhibitor project, primary screen (AID 1109); conditions: Huh7 HCV replicon luciferase reporter, 48 h; higher = more signal;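 also: huh7 hepatoma cells harbouring a luciferase neomycin HCV replicon reporter; luciferase luminescence as measure of HCV replicon replication; test concentration not given here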
[3] = molecular target: Left-right determination factor 2 (Homo sapiens) (UniProt O00292); test: small molecules binding LEFTY2 protein – biochemical, small-molecule microarray, 635 nm fluorescence scan, primary screen (AID 1110); conditions: higher = more signal
[4] = molecular target: Calmodulin-1 (Homo sapiens) (UniProt P0DP23); test: small molecules binding calmodulin-1 with EGTA – biochemical, small-molecule microarray, Cy5-labelled CALM1, profiling panel (AID 1111); conditions: Cy5-CALM1 binding fluorescence, higher = more signal;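 also: labelled calmodulin applied in Tris saline Tween buffer holding calcium plus EGTA and DTT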
[5] = molecular target: Calmodulin-1 (Homo sapiens) (UniProt P0DP23); test: small molecules binding Ca-loaded calmodulin-1 – biochemical, small-molecule microarray, Cy5-labelled CALM1, plus calcium, artefact control for SMM control-protein annotation, profiling panel (AID 1112); conditions: Cy5-CALM1 binding fluorescence, higher = more signal;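 also: score merges spot fluorescence with signal to noise from triplicate slides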
[6] = probe aWnt5a binding to arrayed compounds – biochemical, biotinylated probe, 635/667 nm fluorescence, primary screen (AID 1113); conditions: small-molecule microarray, higher = more signal;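 also: score merges 667 nm fluorescence intensity with signal-to-noise per printed feature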
[7] = probe aShh binding to arrayed compounds – biochemical, biotinylated probe, 635/667 nm fluorescence, primary screen (AID 1114); conditions: small-molecule microarray, higher = more signal;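 also: probe is biotin-labelled aShh protein from a stem cell growth factor screen; measures binding of labelled protein to compounds printed on the slide; score merges feature fluorescence at 667 nm with signal-to-noise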
[8] = probe aNog binding to arrayed compounds – biochemical, biotinylated probe, 635/667 nm fluorescence, primary screen (AID 1115); conditions: small-molecule microarray, higher = more signal;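 also: probe is biotinylated aNog protein used at 0.15 µg/mL for 1 h at 4 C; z-score combines 667 nm fluorescence of each spot with its signal to noise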
[9] = molecular target: Torsin-1A-interacting protein 1 (Homo sapiens) (UniProt Q5JTV8); test: compound microarray binding of lysate hLAP1 – cell lysate, small-molecule microarray, COS7 lysate, 635/667 nm fluorescence, primary screen (AID 1116); conditions: 635 nm fluorescence, higher = more signal
[10] = molecular target: Alpha-bungarotoxin (Bungarus multicinctus) (UniProt P60615); test: compounds binding labelled alpha-BTX control protein – biochemical, small-molecule microarray, Alexa647 label, 635/667 nm fluorescence, artefact control for SMM control protein annotation, profiling panel (AID 1117); conditions: alpha-BTX-A647 binding fluorescence, higher = more signal
Sequence of Alpha-bungarotoxin (Bungarus multicinctus) (P60615 whole entry, looked up): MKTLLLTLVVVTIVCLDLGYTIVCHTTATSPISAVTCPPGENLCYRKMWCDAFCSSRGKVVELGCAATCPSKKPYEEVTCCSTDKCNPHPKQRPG

Sequence of Left-right determination factor 2 (Homo sapiens) (O00292 whole entry, looked up): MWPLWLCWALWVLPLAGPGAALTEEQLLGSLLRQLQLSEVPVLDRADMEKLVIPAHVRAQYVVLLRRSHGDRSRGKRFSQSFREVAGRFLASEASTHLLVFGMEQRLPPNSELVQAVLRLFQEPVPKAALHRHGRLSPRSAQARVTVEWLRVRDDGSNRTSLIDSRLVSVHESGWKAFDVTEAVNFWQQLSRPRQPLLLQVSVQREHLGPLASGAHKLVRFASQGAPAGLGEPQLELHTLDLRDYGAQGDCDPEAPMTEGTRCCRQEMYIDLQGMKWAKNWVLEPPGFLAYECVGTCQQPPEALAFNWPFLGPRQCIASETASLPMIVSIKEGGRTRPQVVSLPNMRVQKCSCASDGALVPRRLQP
Sequence of Torsin-1A-interacting protein 1 (Homo sapiens) (Q5JTV8 whole entry, looked up): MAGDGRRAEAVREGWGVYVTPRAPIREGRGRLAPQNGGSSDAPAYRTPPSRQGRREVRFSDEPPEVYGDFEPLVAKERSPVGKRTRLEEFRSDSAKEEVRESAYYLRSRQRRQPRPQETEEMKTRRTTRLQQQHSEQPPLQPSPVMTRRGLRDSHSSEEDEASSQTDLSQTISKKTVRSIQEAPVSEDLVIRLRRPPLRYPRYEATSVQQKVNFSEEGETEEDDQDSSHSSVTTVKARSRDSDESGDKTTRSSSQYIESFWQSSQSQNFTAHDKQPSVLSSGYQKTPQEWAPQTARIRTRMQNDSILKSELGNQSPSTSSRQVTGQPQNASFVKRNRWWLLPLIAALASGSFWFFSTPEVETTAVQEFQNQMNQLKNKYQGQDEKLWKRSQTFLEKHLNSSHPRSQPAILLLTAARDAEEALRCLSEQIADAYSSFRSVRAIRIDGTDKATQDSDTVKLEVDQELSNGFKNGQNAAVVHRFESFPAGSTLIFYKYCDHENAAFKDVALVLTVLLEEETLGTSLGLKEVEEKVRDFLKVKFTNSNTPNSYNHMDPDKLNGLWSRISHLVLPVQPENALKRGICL

SMILES	composite z-score [1]	z-score [2]	composite z-score [3]	composite z-score [4]	composite z-score [5]	composite z-score [6]	composite z-score [7]	composite z-score [8]	composite z-score [9]	composite z-score [10]
C#CCCCON=C1C[C@@H](O)[C@@H](O)[C@@H]2[C@@H]3C(=O)N([C@@H](C)c4ccccc4)C(=O)[C@@H]3CC[C@@H]12	-0.31	1.14	0.201	-0.172	-0.274	-0.166	-0.0553	0.167	-0.512	0.46
CCN1C(=O)[C@H]2[C@H]3[C@H](O)[C@H](O)CC(=NNC(=O)OCc4ccccc4)[C@@H]3CC[C@H]2C1=O	-0.577	0.232	-0.0089	-0.0328	-0.285	-0.0405	-0.0463	-0.0879	-0.399	0.645
O=C1C=C[C@@H](O)[C@@H]2[C@@H]3C(=O)N(Cc4ccccc4)C(=O)[C@@H]3CC[C@@H]12	0.248	0.493	0.527	-0.133	-0.457	-0.0758	-0.283	-0.213	0.476	0.332
CO[C@@H]1COC(=O)[C@@H]2CCCN2C(=O)[C@@H](C)COC(=O)CCC[C@H]1C	0.212	-0.016	0.83	-0.0691	-0.911	-0.175	-0.0553	-0.346	0.883	0.482
CCOC(=O)[C@H](Cc1ccccc1)NC(=O)CCC1CC(OC(=O)NCCc2ccc(F)cc2)CC2(CCCC(COC(=O)NCCC(C)C)O2)O1 (stereo not given in full)	1.4	-0.833	0.676	-0.0594	-0.478	-0.164	-0.253	-0.0524	0.523	0.633
C=CCOCC1CN2[C@@H](CC[C@@H](C)[C@@H]2c2ccc(Br)cc2)C(=O)O1 (stereo not given in full)	0.157	-0.121	0.0328	-0.457	-0.78	-0.219	-0.154	-0.196	0.0323	0.101
CCOC(=O)CCN1C(=O)[C@H]2[C@H]3[C@H](O)[C@H](O)CC(=NO[C@@H]4O[C@H](CO)[C@@H](O)[C@H](O)[C@H]4O)[C@@H]3CC[C@H]2C1=O	1.21	0.891	0.809	-0.896	-1.99	-0.0417	0.296	-0.0784	0.533	0.844
O=C1C=C[C@@H](O)[C@@H]2[C@@H]3C(=O)N(Cc4ccc5c(c4)OCO5)C(=O)[C@@H]3CC[C@@H]12	0.701	-0.322	0.57	-0.112	-0.508	-0.147	-0.0626	-0.238	-0.127	0.123
O=C1[C@H]2[C@H]3[C@H](O)[C@H](O)CC(=NOC[C@@H](O)COCc4ccco4)[C@@H]3CC[C@H]2C(=O)N1Cc1ccccc1	1.48	-0.114	1.19	-0.754	-1.55	-0.152	-0.0866	-0.529	0.77	0.238
C[C@]12CCC3c4ccc(OCC5CO5)cc4CCC3C1CC[C@@H]2O (stereo not given in full)	0.629	-2.71	0.242	0.964	0.285	-0.0346	0.0062	0.316	0.542	1.59
C[C@@H]1CC[C@@H](C(=O)O)N[C@H]1c1cccc(N2CCOCC2)c1	0.456	0.47	0.436	-0.101	-0.0411	-0.0758	-0.262	-0.324	0.513	0.851
COc1ccc(O[C@H]2C=C[C@@H](C#Cc3ccccc3)O[C@@H]2CO)cc1	0.342	-2.17	-0.0192	1.42	0.493	-0.124	0.0048	-0.0428	0.158	0.439
CCOC(=O)[C@H](CC(C)C)NC(=O)CCC1CC(OC(=O)NCc2ccc3c(c2)OCO3)CC2(CCCC(COC(=O)NCCOc3ccccc3)O2)O1 (stereo not given in full)	1.35	-1.07	0.715	-0.0232	-0.466	0.0232	-0.0289	-0.404	0.303	0.905
COC(=O)[C@H](C)NC(=O)CCC1CC(OC(=O)NCc2ccc3c(c2)OCO3)CC2(CCCC(COC(=O)NCc3ccccc3)O2)O1 (stereo not given in full)	1.25	0.188	0.508	0.202	-0.558	-0.001	-0.0709	-0.258	0.179	0.159
C[C@H]1CC[C@@H](C(=O)O)N[C@@H]1c1cccc(N2CCCC2=O)c1	0.4	1.09	0.263	-0.438	-0.55	-0.178	-0.2	-0.181	0.0221	0.197
COc1ccc(COC(=O)NN=C2C[C@@H](O)[C@@H](O)[C@@H]3[C@@H]4C(=O)N(c5cccc(Oc6ccccc6)c5)C(=O)[C@@H]4CC[C@H]23)cc1	-0.0321	-1.46	-0.35	0.0317	0.176	-0.215	-0.2	-0.336	0.215	0.971
CCOC(=O)NN=C1C[C@@H](O)[C@@H](O)[C@@H]2[C@@H]3C(=O)N(c4ccc(F)cc4F)C(=O)[C@@H]3CC[C@H]12	0.108	1.28	0.42	-0.244	-0.212	-0.126	-0.289	0.0775	0.59	0.21
COC(=O)[C@H](C)NC(=O)CCC1CC(OC(=O)NCc2cccc3ccccc23)CC2(CCCC(COC(=O)NCc3cccc(C(F)(F)F)c3)O2)O1 (stereo not given in full)	1.32	-0.548	0.925	1.1	0.269	-0.0384	-0.138	-0.23	0.208	0.292
COc1ccc(O[C@H]2C=C[C@@H](c3ccccc3)O[C@@H]2CON=C2c3cc(OC)ccc3O[C@H](c3cccc(OC)c3)[C@H]2O)cc1	-0.382	-1.78	0.804	-0.0756	0.335	-0.0735	0.296	-0.106	0.399	0.328
CCN1C(=O)[C@H]2[C@H]3[C@H](O)[C@H](O)CC(=NNC(=O)OCc4ccccc4)[C@H]3CC[C@H]2C1=O	0.663	-0.0788	0.227	-0.307	-0.767	-0.0459	0.0637	-0.452	0.185	0.504
CCOC(=O)CCN1C(=O)[C@H]2[C@H]3[C@H](O)[C@H](O)CC(=NOCC=C(C)CCC=C(C)C)[C@H]3CC[C@H]2C1=O	-0.11	-0.409	0.199	-0.38	-0.488	-0.103	-0.221	-0.1	-0.393	0.271
O=C1[C@H]2[C@H]3[C@H](O)[C@H](O)CC(=NO[C@@H]4O[C@H](CO)[C@@H](O)[C@H](O)[C@H]4O)[C@@H]3CC[C@H]2C(=O)N1c1cccc(Oc2ccccc2)c1	0.418	-0.174	0.982	0.209	0.0635	-0.0506	-0.0362	-0.0675	0.593	-0.447
CC(CCC(=O)OC[C@H]1O[C@H](C#Cc2ccccc2)C=C[C@@H]1Oc1ccc(C)cc1)=NOC(C)CN1CCCc2nc(C)c(C)cc21 (stereo not given in full)	1.21	-0.456	0.447	0.687	-0.0954	-0.0944	-0.0146	0.125	0.132	0.898
C[C@H]1CC[C@H]2C(=O)N[C@H](Cc3ccccc3)C(=O)N2[C@@H]1c1ccccc1	-1.38	-0.283	0.395	-0.742	-0.194	-0.127	0.37	-0.0428	0.51	-0.009

— PubChem BioAssay
